# Results published in PubChem BioAssay AID651719 (The Scripps Research Institute Molecular Screening Center, 2012).
# In all, about 360,000 compounds went through this assay and about 1,600 (0.44%) were called active.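 Rule for the calls: active = inhibition above the screen-wide average plus 3 SD (cut at about 13% in these data); inactive = the rest.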 For the sample, actives were picked, then their nearest neighbours and some compounds at random.
# Molecular target: Galanin receptor type 3 (Homo sapiens) (UniProt O60755)
# Sequence (O60755 1-299 limits assumed): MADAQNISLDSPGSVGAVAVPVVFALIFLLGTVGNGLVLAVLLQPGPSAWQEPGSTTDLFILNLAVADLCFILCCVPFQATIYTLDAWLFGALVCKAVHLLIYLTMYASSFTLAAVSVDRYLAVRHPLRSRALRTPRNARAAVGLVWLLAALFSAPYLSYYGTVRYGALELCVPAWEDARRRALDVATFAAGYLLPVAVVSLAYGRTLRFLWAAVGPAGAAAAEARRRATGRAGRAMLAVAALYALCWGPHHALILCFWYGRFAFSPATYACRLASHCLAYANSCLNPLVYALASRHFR
# Experiment: GalR3 antagonists in HEK293 cells, primary screen, cell-based, fluorescence readout (AID 651719);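 note: forskolin and galanin both at EC90 stimulate the cells; cAMP rise reported by CNG channel membrane potential dye signal; 0% = forskolin plus galanin with DMSO and 100% = forskolin alone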
# Conditions: HEK293 GalR3-CNG cAMP membrane potential fluorescence; at 3 µM; hits give high values; galR3 body fused to GalR1 C-terminus
row,SMILES,inhibition
1,O=C(NCc1ccccc1)[C@H]1CCCN1C(=O)[C@@H]1CCCN1C(=O)c1ccc(Cl)cc1Cl,-7.72% (inactive)
2,COc1cccc(CNC(=O)[C@H]2CCCN2C(=O)[C@H]2CCCN2C(=O)C2CCCCC2)c1,-6.3% (inactive)
3,COc1ccc(S(=O)(=O)Nc2ccc3c(c2)C(=O)N([C@H](C)CO)C[C@H](C)[C@@H](CN(C)C)OCCCC[C@H](C)O3)cc1,-6.44% (inactive)
4,Cn1nccc1C(=O)NC1CCCc2c1cnn2-c1ccccc1F (stereo not drawn),103% (active)
5,COc1ccc(-c2cc(C(F)(F)F)nc(SCCC(=O)NCc3ccco3)n2)cc1,-3.08% (inactive)
6,Cc1cc2c(nc1C)CCCN2C,-4.98% (inactive)
7,Clc1c(OCCCn2ccnc2)ccc2ccccc12,-12.1% (inactive)
8,CN1CCCCC(NC(=O)C(C)(C)C)C1=O (stereo not drawn),-7.34% (inactive)
9,CC(C)(C)C(c1nc2ccccc2[nH]1)n1c(Cc2csc3ccccc23)nc2ccccc21 (stereo not drawn),-6.57% (inactive)
10,O=C1COc2ccc(C(=O)COC(=O)c3ccccc3Cl)cc2N1,-5.73% (inactive)
11,CC1(C)CC(N2CCN(C(c3ccccc3)c3ccccc3)CC2)=CC(=[N+]2CCCCC2)C1,39.8% (active)
12,CCCN1Cc2cccc(C(=O)NCc3ccccc3)c2C1=O,-3.84% (inactive)
13,O=C(COC(=O)[C@H](Cc1ccccc1)NC(=O)c1cccs1)Nc1cc(F)ccc1F,-2.8% (inactive)
14,COC(=O)C1=C(C)N(Cc2ccccc2C(F)(F)F)C(=NCc2ccc(OC)cc2)NC1c1cccc(C(F)(F)F)c1 (stereo not drawn),-3.7% (inactive)
15,NC(=O)c1ccc(NC(=O)COC(=O)C(Cc2ccccc2)NC(=O)c2ccccc2)cc1 (stereo not drawn),15.4% (active)
16,CC(=O)N1C[C@@H](CO)[C@@H](N(C)C(=O)C(C)(C)C)C[C@H]1c1ccccc1Br,-3.56% (inactive)
17,COc1ccc(CN2CCCC(C(=O)c3ccc(Cl)cc3)C2)cc1Cn1cncn1 (stereo not drawn),-0.72% (inactive)
18,O=C(Nc1ccc(CN2CCOCC2)cc1)c1cc(Cl)ccc1Cl,-7.17% (inactive)
19,COc1ccccc1CCn1cnc(-c2ccccc2)c1C(C)C,-9.98% (inactive)
20,O=C1[C@@H](c2ccccc2)[C@@H](c2ccccc2)N1c1ccccc1,-1.03% (inactive)
21,COc1cccc(NC(=O)N(C)C[C@@H]2OCc3cn(nn3)CCCC(=O)N([C@@H](C)CO)C[C@H]2C)c1,-0.11% (inactive)
22,CSc1nc(N(C)NC(=O)c2cccc(C)c2)c2ccccc2n1,17.1% (active)
23,COCc1cc(N2CCN(C(=O)OC(C)(C)C)C[C@@H]2C)ccc1N1CCN(Cc2ccccc2)[C@H](C)C1,-0.36% (inactive)
24,CC(=O)OCCC(C)C,-6.17% (inactive)

row,SMILES,inhibition
1,O=C(NCc1ccccc1)[C@H]1CCCN1C(=O)[C@H]1CCCN1C(=O)N1CCOCC1,-7.58% (inactive)
2,COc1cc(Cl)c(C)cc1NC(=O)[C@@H]1CCCN1C(=O)c1cccs1,14% (active)
3,CC(C)(C)n1nc(C2CC2)c(Br)c1NC(=O)c1ccccc1F,-6.97% (inactive)
4,COC(=O)c1cc2c(c3c4cc(F)ccc4n(S(=O)(=O)c4ccccc4)c13)C(=O)N(Cc1ccccc1OC)C2,-5.48% (inactive)
5,COC(=O)c1c(-c2ccc(OC)cc2)c2c(c3c4ccccc4n(S(=O)(=O)c4ccc(C)cc4)c13)C(=O)N(C)C2,-6.49% (inactive)
6,Cn1c(CN2CCOCC2)nc2cc(NC(=O)c3ccc(Cl)cc3)ccc21,74.6% (active)
7,CCOC(=O)C1=C(C(=O)OCC)C2N(Cc3ccc(C#N)cc3)c3ccccc3[C@@]23C[C@@H](C(=O)OC)N(S(=O)(=O)c2ccc(F)cc2)C3=N1 (stereo partly drawn),-4.3% (inactive)
8,COc1ccc(C2Nc3ccccc3C(=O)N2c2ccc(Cl)cc2)cc1Cn1cc([N+](=O)[O-])cn1 (stereo not drawn),28.1% (active)
9,COc1ccc(C2=CN(Cc3ccccc3)C(c3ccc(OC)cc3)CC2=O)cc1 (stereo not drawn),-4.04% (inactive)
10,COC(=O)c1cc2c(c3c4ccccc4n(S(=O)(=O)c4cccc(C)c4)c13)C(=O)N(Cc1ccccc1)C2,-7.5% (inactive)
11,CC(C)C[C@H](NC(=O)CC1CCCC1)C(=O)N1CCC[C@H]1C(=O)NCc1ccccc1,1.69% (inactive)
12,COc1cc2c(cc1OC)C(Cc1cc(OC)c(OC)cc1[N+](=O)[O-])=NCC2,-6.44% (inactive)
13,CN1C(=O)C2CC(O)C(SC3CC4C(=O)N(C)C(=O)C4CC3O)CC2C1=O (stereo not drawn),-2.8% (inactive)
14,Cc1cc(C)c(C#N)c(SCc2[nH]nc3c2C(c2ccccc2)C(C#N)=C(N)O3)n1 (stereo not drawn),34.7% (active)
15,COc1cc(C(=O)Nn2c(O)c(C3=c4ccccc4=NC3=O)sc2=S)ccc1O,19.3% (active)
16,C=CCC1(CC=C)CCCN1C(=O)c1cc(COc2ccc(-n3cncn3)cc2)on1,80.6% (active)
17,COc1ccc(OC)c2c(N)c(C#N)c(C(F)(F)C(F)(F)F)nc12,1.89% (inactive)
18,Cc1[nH]nc2c1C(c1ccc(Br)cc1)NC2=O (stereo not drawn),-4.49% (inactive)
19,Cc1nc2ccccc2cc1OCc1ccc(F)cc1,80% (active)
20,CCCCNC(=O)c1ccccc1NC(=O)C1=C(C)OCCS1,103% (active)
21,CC(Nc1ccc([N+](=O)[O-])cc1[N+](=O)[O-])c1ccccc1 (stereo not drawn),-6.77% (inactive)
22,CCc1ccc(-c2nc(SCC(=O)NC3CCCC3)n[nH]2)cc1,24.9% (active)
23,O=C(C1CCCN(S(=O)(=O)c2ccccc2)C1)N1CCN(c2ccc(F)cc2)CC1 (stereo not drawn),-0.67% (inactive)
24,Cc1cc(C(=O)OCC(=O)N2c3ccccc3NC(=O)C2(C)C)c(C)n1-c1ccccc1,-4.87% (inactive)

row,SMILES,inhibition
1,O=C(NCc1ccncc1)C(=O)NCc1ccco1,-2.62% (inactive)
2,CCOC(=O)N1CCN(C(=O)C[C@H]2C[C@@]3(C(=O)OC)C(=C[C@H](C4CCCC4)O[C@@H]3C)N(Cc3ccccc3)C2=O)CC1,-2.22% (inactive)
3,O=C(Nc1ccccc1Cl)c1ccccc1S(=O)(=O)c1ccccc1[N+](=O)[O-],0.75% (inactive)
4,COCc1c(C(=O)N/N=C\c2cccnc2)nnn1-c1nonc1N,-5.53% (inactive)
5,CC1CCN(C(=O)c2ncn3c2C(=O)N[C@@H](C)C3)CC1,-3.89% (inactive)
6,COc1ccc(C2CC(c3cccs3)=Nc3ccccc3S2)cc1OC (stereo not drawn),-5.75% (inactive)
7,O=C1Nc2ccccc2C1=NN=Cc1ccco1,-6.76% (inactive)
8,CC(=O)c1ccc(NC(=O)N[C@@H](Cc2ccccc2)C(=O)O)cc1,-4.01% (inactive)
9,COc1cccc(CNC(=O)[C@H]2CCCN2C(=O)[C@H]2CCCN2C(=O)c2cc(F)cc(F)c2)c1,-4.4% (inactive)
10,NC(=O)c1ncn([C@@H]2O[C@H](C(=O)O)[C@@H](O)[C@H]2O)n1,-7.36% (inactive)
11,CC(C[N+](C)(C)C)OC(N)=O (stereo not drawn),-2.23% (inactive)
12,COC(=O)c1c(-c2ccc(OC)cc2)c2c(c3c4cc(OC)ccc4n(S(=O)(=O)c4ccc(F)cc4)c13)C(=O)N(C)C2,-4.47% (inactive)
13,O=C(CSc1ccc(-c2cccs2)nn1)Nc1ccccc1F,-4.48% (inactive)
14,Nc1nc(NCC(=O)O)nc(N2CCCCCC2)c1[N+](=O)[O-],15.1% (active)
15,COC(=O)C1=C(C)N(Cc2ccccc2C(F)(F)F)C(=NCc2ccc(C(F)(F)F)cc2)NC1c1ccc(F)cc1 (stereo not drawn),-4.63% (inactive)
16,CSc1nc(N)c(C#N)c(-c2ccccc2Cl)c1C#N,13.6% (active)
17,COc1ccc(CCNc2nc3ccc(C)cc3n3cnnc23)cc1OC,18.6% (active)
18,COCCCNC(=O)C[C@H]1C[C@@]2(C(=O)OC)C(=C[C@H](C(C)(C)C)O[C@@H]2C)N(Cc2ccc3c(c2)OCO3)C1=O,-0.33% (inactive)
19,CN(CC(=O)Nc1ccc(Cl)c(C(F)(F)F)c1)C(=O)CCC(=O)c1ccccc1,-4.03% (inactive)
20,COc1ccc(C2OCC3(CO2)SC(=O)NC3=O)cc1OC (stereo not drawn),-2.1% (inactive)
21,Cc1ccccc1C(=O)N[C@H](C(=O)N1CCC[C@H]1C(=O)NCc1ccccc1)C(C)C,-4.85% (inactive)
22,Nc1[nH]c(C(=O)c2ccccc2)c(-c2ccc(Cl)cc2Cl)c1C(=O)c1ccccc1,-7.95% (inactive)
23,COC(=O)Cc1nnn2c1[C@H](C)[C@@H](OC)c1cc(Br)ccc1-2,-5.13% (inactive)
24,CC(C)CNc1cccc2c1S(=O)(=O)N[C@H](C)CO2,-4.46% (inactive)

row,SMILES,inhibition
1,CC(C)[C@@H](C)/C=C/[C@@H](C)[C@H]1CC[C@@H]2[C@]1(C)CCC1[C@]23C=C[C@]2(C[C@@H](O)CC[C@]12C)N(c1ccc([N+](=O)[O-])cn1)O3 (stereo partly drawn),2.02% (inactive)
2,O=C(/C=C/c1c(F)cccc1Cl)Nc1nn[nH]n1,13.1% (active)
3,COc1ccc(-c2ccccc2C2Cc3nnccc3CN2C(=O)Nc2ccccc2)cc1 (stereo not drawn),-8.69% (inactive)
4,CCCCNC(=O)c1ccccc1NC(=O)c1ccccc1N(C)S(C)(=O)=O,-3.23% (inactive)
5,O=C(N[C@H](C(=O)N1CCC[C@H]1C(=O)NCCc1ccccc1Cl)c1ccccc1)c1ccccc1,-7.99% (inactive)
6,CCCCCCCCN1C(=O)[C@@H](CC(=O)N2CCN(C(=O)OCC)CC2)C[C@@]2(C(=O)OC)C1=C[C@H](C1CCCC1)O[C@@H]2C,-3.33% (inactive)
7,Cc1[nH]c2ccccc2c1CC(=O)Nc1ccc(Nc2cccnc2)c(-c2cccc(Cl)c2)c1,-2.4% (inactive)
8,CC(C)OC(=O)CC(=O)CC(O)c1cccc([N+](=O)[O-])c1 (stereo not drawn),-6.46% (inactive)
9,COc1ccc(/C=C/C(=O)OCC(=O)N2CCN(S(=O)(=O)c3ccc(C)cc3C)CC2)cc1OC,-2.95% (inactive)
10,COc1ccc(-c2cc(C(=O)N(C)Cc3ccc(OC)c(OC)c3OC)c3ccccc3n2)cc1OC,2.03% (inactive)
11,COc1cc2c(cc1OC)C(/C=C/c1ccco1)=NCC2,-5.84% (inactive)
12,OC[C@@H]1CN(Cc2ccc(F)cc2)C[C@H](n2cnc3c(NC4CCCC4)ncnc32)O1,-2.96% (inactive)
13,CC1(C)Cc2c(cnn2-c2cccc(F)c2)C(NC(=O)c2cc[n+]([O-])cc2)C1 (stereo not drawn),-2.25% (inactive)
14,Nc1ncnc2c1ncn2[C@@H]1O[C@H](C(=O)N[C@@H](CCc2ccccc2)C(=O)N2CCCN(Cc3cccs3)CC2)[C@@H](O)[C@H]1O,-6.23% (inactive)
15,O=C(Nc1ccccc1Cl)/C(Cl)=C(\Cl)S(=O)c1ccccc1 (stereo not drawn),16.2% (active)
16,CCCn1nc(C(=O)NNC(=O)CCOc2ccccc2OCC)c2ccccc2c1=O,-2.63% (inactive)
17,Cn1nccc1C(=O)NC1CCCc2c1cnn2-c1ccc(F)cc1F (stereo not drawn),99.2% (active)
18,Cn1c(N)c(C(=O)COC(=O)c2ccc3ccccc3c2)c(=O)n(C)c1=O,-4.21% (inactive)
19,CC1CN(c2nc(Nc3ccccc3)nc(N)c2[N+](=O)[O-])CC(C)O1 (stereo not drawn),-0.56% (inactive)
20,COC(=O)C1=C(C)N(Cc2ccc(C(F)(F)F)cc2)C(=NCc2ccc(C(F)(F)F)cc2)NC1c1cccc(Cl)c1 (stereo not drawn),-3.2% (inactive)
21,COc1cc(C(=S)NC2CCCCC2)ccc1O,-5.5% (inactive)
